Measurements: PubChem BioAssay (EPA / NIEHS)
Where “and” joins values, the source holds several entries; their conditions need not be identical. Equal entries are not always repeated. Inconclusive results are not listed. Some compounds were tested as several samples or in several runs, with calls that do not always agree. Calls of active or inactive are those of the source. How the source made its calls, unless noted: active means hit-call score of the fitted dose curve at least 0.9, where 1 is the maximum; inconclusive means response in the unintended direction; inactive means score below 0.9.

Experiments:
[1] = target: human Peroxisome Proliferator-activated Receptor delta (PPARd), PPARD (gene 5467) (UniProt Q03181); assay: ATG_PPARd_TRANS: Attagene TRANS-FACTORIAL HepG2 Assay for human Peroxisome Proliferator-activated Receptor delta (PPARd) (AID 2283002)
human Peroxisome Proliferator-activated Receptor delta (PPARd), PPARD (gene 5467), sequence (Q03181 whole entry, looked up, the tested form may be a part): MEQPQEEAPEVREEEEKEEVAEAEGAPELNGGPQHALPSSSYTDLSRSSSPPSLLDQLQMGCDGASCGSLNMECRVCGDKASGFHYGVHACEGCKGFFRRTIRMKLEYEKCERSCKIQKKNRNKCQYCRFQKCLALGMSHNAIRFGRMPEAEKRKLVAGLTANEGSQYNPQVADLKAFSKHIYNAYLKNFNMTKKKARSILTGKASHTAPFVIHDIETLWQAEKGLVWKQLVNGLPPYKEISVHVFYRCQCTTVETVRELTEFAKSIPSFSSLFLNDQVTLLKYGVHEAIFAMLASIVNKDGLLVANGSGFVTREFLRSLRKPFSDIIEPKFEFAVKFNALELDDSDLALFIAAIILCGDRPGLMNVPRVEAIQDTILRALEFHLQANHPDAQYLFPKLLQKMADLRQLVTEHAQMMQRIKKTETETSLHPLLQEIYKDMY
Method in brief: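 Fluorescence from capillary electrophoresis of labelled RT-PCR reporter fragments gives the signal; DMSO sets baseline. Cells: HepG2 transiently carrying GAL4-UAS reporter units plus chimeric nuclear receptor-Gal4 proteins, exposed to chemicals for 24 h.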

[2] = read-out: Intercellular Adhesion Molecule 1 (ICAM1), ICAM1 (gene 3383); assay: BSK_3C_ICAM1: BioMAP Diversity Plus: 3C Assay for Intercellular Adhesion Molecule 1 (ICAM1) Biomarker Activity (AID 2283003; active means hit-call score of the fitted dose curve at least 0.9, where 1 is the maximum; inactive means score below 0.9); details: primary human endothelial cells (HUVEC); actives raise or lower the signal
Method in brief: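 Human vascular endothelial primary cells, 3C conditions, 24 h treatment. ICAM-1 by ELISA.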

[3] = target: Retinoic acid receptor alpha (Homo sapiens) (UniProt P10276); assay: ATG_RARa_TRANS: Attagene TRANS-FACTORIAL HepG2 Assay for human Retinoic Acid Receptor alpha (RARa) (AID 2283005)
Retinoic acid receptor alpha (Homo sapiens), sequence (P10276 whole entry, looked up, the tested form may be a part): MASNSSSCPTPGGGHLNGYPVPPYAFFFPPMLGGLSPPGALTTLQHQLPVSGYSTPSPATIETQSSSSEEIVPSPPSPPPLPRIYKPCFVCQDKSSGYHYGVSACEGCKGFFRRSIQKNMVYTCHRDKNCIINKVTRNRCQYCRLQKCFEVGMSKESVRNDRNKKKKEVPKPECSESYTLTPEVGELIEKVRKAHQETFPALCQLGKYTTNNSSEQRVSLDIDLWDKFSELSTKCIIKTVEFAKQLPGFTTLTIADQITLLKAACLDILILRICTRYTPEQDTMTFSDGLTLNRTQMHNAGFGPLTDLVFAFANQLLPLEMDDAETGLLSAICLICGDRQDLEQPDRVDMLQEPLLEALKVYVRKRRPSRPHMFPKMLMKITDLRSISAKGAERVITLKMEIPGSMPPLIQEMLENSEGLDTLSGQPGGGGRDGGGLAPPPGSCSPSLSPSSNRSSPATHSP
Method in brief: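 HepG2 transiently transfected with multiplex GAL4-UAS reporter units including a human RARa–GAL4 chimera; 24 h compound exposure. Reporter mRNA quantified by RT-PCR, 6-FAM labeling and capillary electrophoresis; gain of signal versus DMSO.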

[4] = target: Peroxisome proliferator-activated receptor gamma (Homo sapiens) (UniProt P37231); assay: ATG_PPARg_TRANS: Attagene TRANS-FACTORIAL HepG2 Assay for human Peroxisome Proliferator-activated Receptor-gamma (PPARg) (AID 2283007)
Peroxisome proliferator-activated receptor gamma (Homo sapiens), sequence (P37231 whole entry, looked up): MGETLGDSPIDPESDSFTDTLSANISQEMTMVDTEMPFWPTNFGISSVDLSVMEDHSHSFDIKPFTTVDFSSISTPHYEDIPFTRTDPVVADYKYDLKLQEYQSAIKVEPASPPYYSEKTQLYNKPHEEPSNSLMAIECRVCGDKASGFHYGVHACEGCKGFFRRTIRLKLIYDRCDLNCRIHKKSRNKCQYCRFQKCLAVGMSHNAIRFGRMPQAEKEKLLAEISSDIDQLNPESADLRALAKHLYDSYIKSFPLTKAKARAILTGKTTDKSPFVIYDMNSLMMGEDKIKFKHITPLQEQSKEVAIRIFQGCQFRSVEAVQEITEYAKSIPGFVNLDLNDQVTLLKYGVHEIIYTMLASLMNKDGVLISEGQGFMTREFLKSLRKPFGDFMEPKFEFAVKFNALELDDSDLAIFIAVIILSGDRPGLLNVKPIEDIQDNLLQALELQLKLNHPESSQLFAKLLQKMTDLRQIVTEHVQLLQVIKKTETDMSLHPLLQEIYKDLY
Method in brief: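 Twenty-four hours after chemical dosing of transiently transfected HepG2 cells, isolated RNA was converted to cDNA, reporter sequences amplified and 6-FAM-labelled, then HpaI-digested and analysed by capillary electrophoresis. Signal increase against DMSO was fitted.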

[5] = target: Nuclear receptor subfamily 1 group I member 2 (Homo sapiens) (UniProt O75469); assay: ATG_PXR_TRANS: Attagene TRANS-FACTORIAL HepG2 Assay for human Pregnane X Receptor (PXR) (AID 2283008)
Nuclear receptor subfamily 1 group I member 2 (Homo sapiens), sequence (O75469 whole entry, looked up, the tested form may be a part): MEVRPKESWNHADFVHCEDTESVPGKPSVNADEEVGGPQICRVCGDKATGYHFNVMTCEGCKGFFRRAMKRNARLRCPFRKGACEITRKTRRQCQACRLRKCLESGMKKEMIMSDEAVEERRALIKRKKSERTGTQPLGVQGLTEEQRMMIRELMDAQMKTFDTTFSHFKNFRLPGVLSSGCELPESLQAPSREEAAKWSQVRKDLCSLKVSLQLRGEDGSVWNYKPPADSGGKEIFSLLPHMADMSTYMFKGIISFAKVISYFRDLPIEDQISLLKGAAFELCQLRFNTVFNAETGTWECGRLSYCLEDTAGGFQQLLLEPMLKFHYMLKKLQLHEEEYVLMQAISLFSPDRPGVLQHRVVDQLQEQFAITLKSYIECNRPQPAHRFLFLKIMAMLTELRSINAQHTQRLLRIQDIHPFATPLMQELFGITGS
Method in brief: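 HepG2 cells transiently transfected with multiple reporter units, here a PXR-GAL4 chimera driving a GAL4-UAS reporter; 24 h compound exposure. Reporter mRNA measured by RT-PCR, FAM labelling and capillary electrophoresis; gain of signal fitted against DMSO baseline.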

[6] = target: human Retinoic Acid Receptor gamma (RARg), RARG (gene 5916) (UniProt P13631); assay: ATG_RARg_TRANS: Attagene TRANS-FACTORIAL HepG2 Assay for human Retinoic Acid Receptor gamma (RARg) (AID 2283009)
human Retinoic Acid Receptor gamma (RARg), RARG (gene 5916), sequence (P13631 whole entry, looked up, the tested form may be a part): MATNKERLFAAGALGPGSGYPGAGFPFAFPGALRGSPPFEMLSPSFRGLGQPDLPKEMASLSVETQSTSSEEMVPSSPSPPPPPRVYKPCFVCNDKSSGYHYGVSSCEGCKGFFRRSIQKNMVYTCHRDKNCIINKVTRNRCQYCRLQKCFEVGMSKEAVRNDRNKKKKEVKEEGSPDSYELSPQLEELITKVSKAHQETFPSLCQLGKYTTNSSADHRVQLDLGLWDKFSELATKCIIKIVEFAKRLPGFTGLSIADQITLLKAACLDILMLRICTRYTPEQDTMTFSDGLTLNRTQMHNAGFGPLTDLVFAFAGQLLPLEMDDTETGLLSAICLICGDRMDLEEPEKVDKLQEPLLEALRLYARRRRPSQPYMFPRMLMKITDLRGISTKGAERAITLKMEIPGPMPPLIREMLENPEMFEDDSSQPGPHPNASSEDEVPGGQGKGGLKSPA
Method in brief: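 HepG2, RARg-GAL4 TRANS system, 24 h exposure; reporter mRNA by RT-PCR + CE fluorescence; increase over DMSO.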

[7] = target: human RAR-related Orphan Receptor beta (RORb), RORB (gene 6096) (UniProt Q92753); assay: ATG_RORb_TRANS: Attagene TRANS-FACTORIAL HepG2 Assay for human RAR-related Orphan Receptor beta (RORb) (AID 2283010)
human RAR-related Orphan Receptor beta (RORb), RORB (gene 6096), sequence (Q92753 whole entry, looked up, the tested form may be a part): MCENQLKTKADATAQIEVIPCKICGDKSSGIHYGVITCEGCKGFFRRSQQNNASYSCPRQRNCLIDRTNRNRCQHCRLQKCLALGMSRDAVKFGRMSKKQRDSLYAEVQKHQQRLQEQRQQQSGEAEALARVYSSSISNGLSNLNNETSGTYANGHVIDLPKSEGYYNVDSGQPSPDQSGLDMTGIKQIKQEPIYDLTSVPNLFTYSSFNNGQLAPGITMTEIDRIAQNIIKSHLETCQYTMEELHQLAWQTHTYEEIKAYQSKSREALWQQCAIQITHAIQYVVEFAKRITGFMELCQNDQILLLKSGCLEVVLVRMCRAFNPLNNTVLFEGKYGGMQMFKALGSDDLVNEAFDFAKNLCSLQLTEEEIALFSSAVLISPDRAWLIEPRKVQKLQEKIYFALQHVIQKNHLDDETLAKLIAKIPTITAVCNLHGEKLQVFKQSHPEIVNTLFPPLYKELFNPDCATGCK
Method in brief: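 In this TRANS-format test, human HepG2 cells express chimeric NR-Gal4 fusion proteins driving GAL4-UAS reporters. After 24 h dosing, reporter transcripts are measured by fluorescent RT-PCR/capillary electrophoresis, with DMSO as negative control.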

[8] = target: human RAR-related Orphan Receptor gamma (RORg), RORC (gene 6097) (UniProt P51449); assay: ATG_RORg_TRANS: Attagene TRANS-FACTORIAL HepG2 Assay for human RAR-related Orphan Receptor gamma (RORg) (AID 2283011)
Method in brief: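 Transient MRTU transfection of HepG2 (TRANS format, exogenous NR-Gal4 chimera). 24 h dosing. Total RNA → oligo(dT) RT → PCR → 6-FAM labelling → HpaI cut → CE. Gain vs DMSO.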

[9] = target: Retinoic acid receptor RXR-alpha (Homo sapiens) (UniProt P19793); assay: ATG_RXRa_TRANS: Attagene TRANS-FACTORIAL HepG2 Assay for human Retinoid X Receptor alpha (RXRa) (AID 2283012)
Retinoic acid receptor RXR-alpha (Homo sapiens), sequence (P19793 whole entry, looked up, the tested form may be a part): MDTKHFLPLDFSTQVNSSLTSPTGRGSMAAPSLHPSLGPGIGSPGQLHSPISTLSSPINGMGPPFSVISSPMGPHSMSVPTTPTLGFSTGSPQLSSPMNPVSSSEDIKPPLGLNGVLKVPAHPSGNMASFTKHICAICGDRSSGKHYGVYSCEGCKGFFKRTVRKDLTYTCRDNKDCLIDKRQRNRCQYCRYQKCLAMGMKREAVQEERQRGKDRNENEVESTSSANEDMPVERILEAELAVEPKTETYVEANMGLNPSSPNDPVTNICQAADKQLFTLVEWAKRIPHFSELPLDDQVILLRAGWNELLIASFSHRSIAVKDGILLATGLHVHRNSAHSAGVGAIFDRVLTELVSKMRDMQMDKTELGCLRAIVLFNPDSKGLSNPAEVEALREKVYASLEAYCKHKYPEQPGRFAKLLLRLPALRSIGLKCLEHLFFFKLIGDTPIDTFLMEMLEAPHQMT
Method in brief: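 Cells (HepG2) carried transiently transfected GAL4-responsive reporter units. Following a 24 h chemical incubation, reporter mRNA induction was read via RT-PCR fragment analysis; DMSO served as negative control and baseline.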

[10] = target: human Retinoid X Receptor beta (RXRb), RXRB (gene 6257) (UniProt P28702); assay: ATG_RXRb_TRANS: Attagene TRANS-FACTORIAL HepG2 Assay for human Retinoid X Receptor beta (RXRb) (AID 2283013)
human Retinoid X Receptor beta (RXRb), RXRB (gene 6257), sequence (P28702 whole entry, looked up): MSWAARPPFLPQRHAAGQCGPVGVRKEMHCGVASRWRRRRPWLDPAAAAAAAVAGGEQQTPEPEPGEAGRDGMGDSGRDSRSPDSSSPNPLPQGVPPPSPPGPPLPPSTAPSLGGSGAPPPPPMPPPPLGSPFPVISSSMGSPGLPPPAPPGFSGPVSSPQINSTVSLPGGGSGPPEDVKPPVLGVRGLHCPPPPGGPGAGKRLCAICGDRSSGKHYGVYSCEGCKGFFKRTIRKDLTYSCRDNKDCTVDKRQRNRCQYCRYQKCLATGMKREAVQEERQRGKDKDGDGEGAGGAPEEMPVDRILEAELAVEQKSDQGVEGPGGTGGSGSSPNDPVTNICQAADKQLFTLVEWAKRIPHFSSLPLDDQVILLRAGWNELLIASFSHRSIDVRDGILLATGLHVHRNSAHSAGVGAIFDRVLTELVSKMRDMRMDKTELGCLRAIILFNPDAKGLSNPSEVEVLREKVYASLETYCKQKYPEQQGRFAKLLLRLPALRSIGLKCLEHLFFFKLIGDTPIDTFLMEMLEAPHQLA
Method in brief: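 Multiplexed TRANS reporter assay in HepG2; 24 h dosing; reporter mRNA by RT-PCR/CE fluorescence; gain-of-signal relative to DMSO.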

[11] = target: human Thyroid Receptor alpha (THRa1), THRA (gene 7067) (UniProt P10827); assay: ATG_THRa1_TRANS: Attagene TRANS-FACTORIAL HepG2 Assay for human Thyroid Receptor alpha (THRa1) (AID 2283014)
human Thyroid Receptor alpha (THRa1), THRA (gene 7067), sequence (P10827 whole entry, looked up, the tested form may be a part): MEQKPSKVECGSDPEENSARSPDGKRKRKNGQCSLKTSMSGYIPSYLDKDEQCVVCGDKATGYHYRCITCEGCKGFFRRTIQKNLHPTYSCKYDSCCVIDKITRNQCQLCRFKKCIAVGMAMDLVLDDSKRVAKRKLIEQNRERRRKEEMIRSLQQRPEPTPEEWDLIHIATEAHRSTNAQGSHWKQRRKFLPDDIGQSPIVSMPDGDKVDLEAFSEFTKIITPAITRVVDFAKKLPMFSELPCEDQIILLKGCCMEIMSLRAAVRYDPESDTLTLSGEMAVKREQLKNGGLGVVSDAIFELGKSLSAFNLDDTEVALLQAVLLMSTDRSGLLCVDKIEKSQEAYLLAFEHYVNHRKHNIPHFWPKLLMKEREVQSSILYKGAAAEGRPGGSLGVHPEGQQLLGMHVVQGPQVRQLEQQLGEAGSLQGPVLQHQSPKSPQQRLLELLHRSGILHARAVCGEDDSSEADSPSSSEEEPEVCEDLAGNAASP
Method in brief: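 Transient HepG2 transfection, NR-Gal4 chimera driving GAL4-UAS reporters; 24 h compound exposure; total RNA, oligo(dT) RT, PCR, fluorescent primer extension, capillary electrophoresis. Upward direction vs DMSO control.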

[12] = read-out: E-selectin (Homo sapiens) (UniProt P16581); assay: BSK_3C_Eselectin: BioMAP Diversity Plus: 3C Assay for Eselectin Biomarker Activity (AID 2283015; active means hit-call score of the fitted dose curve at least 0.9, where 1 is the maximum; inactive means score below 0.9;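 further: cell surface E-selectin protein quantified by ELISA 24 h after dosing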); details: primary human endothelial cells (HUVEC); actives raise or lower the signal
Method in brief: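 HUVEC, 3C stimulation; compound exposure 24 h; E-selectin by ELISA; gain- or loss-of-signal fitted bidirectionally vs DMSO baseline.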

[13] = read-out: Interleukin-1 alpha (IL1a), IL1A (gene 3552); assay: BSK_BE3C_IL1a: BioMAP Diversity Plus: BE3C Assay for Interleukin-1 alpha (IL1a) Biomarker Activity (AID 2283016; active means hit-call score of the fitted dose curve at least 0.9, where 1 is the maximum; inactive means score below 0.9); details: primary human bronchial epithelial cells; actives raise or lower the signal
Method in brief: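 Cultures of primary human bronchial epithelial cells receive test chemical. After 24 h, IL-1a is quantified by ELISA, while parallel wells are fixed in TCA and SRB-stained for total protein. Changes in either direction are fitted relative to DMSO.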

[14] = read-out: Monocyte Chemoattractant Protein-1 (MCP1), CCL2 (gene 6347); assay: BSK_3C_MCP1: BioMAP Diversity Plus: 3C Assay for Monocyte Chemoattractant Protein-1 (MCP1) Biomarker Activity (AID 2283017; active means hit-call score of the fitted dose curve at least 0.9, where 1 is the maximum; inactive means score below 0.9); details: primary human endothelial cells (HUVEC); actives raise or lower the signal
Method in brief: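 HUVEC, 3C system; 24 h chemical exposure; MCP-1 by ELISA; bidirectional curve fit vs DMSO baseline.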

[15] = read-out: Human Leukocyte Antigen - DR isotype (HLADR), HLA-DRA (gene 3122); assay: BSK_3C_HLADR: BioMAP Diversity Plus: 3C Assay for Human Leukocyte Antigen - DR isotype (HLADR) Biomarker Activity (AID 2283019; active means hit-call score of the fitted dose curve at least 0.9, where 1 is the maximum; inactive means score below 0.9); details: primary human endothelial cells (HUVEC); actives raise or lower the signal
Method in brief: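 HUVEC, 3C stimulation, 24 h post-dose; HLA-DR by ELISA; bidirectional curve fit vs DMSO baseline; gain or loss of signal scored.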

[16] = read-out: Interleukin-8 (IL8), CXCL8 (gene 3576); assay: BSK_3C_IL8: BioMAP Diversity Plus: 3C Assay for Interleukin-8 (IL8) Biomarker Activity (AID 2283020; active means hit-call score of the fitted dose curve at least 0.9, where 1 is the maximum; inactive means score below 0.9); details: primary human endothelial cells (HUVEC); actives raise or lower the signal
Method in brief: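 Human vascular endothelial cells (umbilical vein) in the 3C system; IL-8 level detected by ELISA at 24 h post-dose, with DMSO as baseline.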

[17] = read-out: Monokine induced gamma interferon (MIG), CXCL9 (gene 4283); assay: BSK_3C_MIG: BioMAP Diversity Plus: 3C Assay for Monokine induced gamma interferon (MIG) Biomarker Activity (AID 2283021; active means hit-call score of the fitted dose curve at least 0.9, where 1 is the maximum; inactive means score below 0.9;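 on AC50: MIG protein level measured by immunoassay in the treated endothelial cultures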); details: primary human endothelial cells (HUVEC); actives raise or lower the signal
Method in brief: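 After 24 h of treatment, human umbilical vein endothelial cultures (3C system) had their MIG biomarker level determined by ELISA, with DMSO serving as negative control.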

[18] = BSK_3C_Proliferation: Cell Proliferation Assessment in the BioMAP Diversity Plus: 3C Assay (AID 2283006; active means hit-call score of the fitted dose curve at least 0.9, where 1 is the maximum; inactive means score below 0.9;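 on AC50: potency may reflect either rise or fall in cell number versus DMSO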); details: primary human endothelial cells (HUVEC)
Method in brief: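 Proliferation of human vascular endothelial primary cells after 48 h dosing, quantified as SRB-stained protein at 560 nm relative to DMSO.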

[19] = target: human Vitamin D Receptor (VDR), VDR (gene 7421) (UniProt P11473); assay: ATG_VDR_TRANS: Attagene TRANS-FACTORIAL HepG2 Assay for human Vitamin D Receptor (VDR) (AID 2283022)
Method in brief: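 RT-PCR/capillary electrophoresis read-out of reporter mRNA induction in transiently transfected HepG2; 24 h dosing; chimeric NR-Gal4 (TRANS format); gain-of-signal fit against DMSO baseline.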

[20] = read-out: Monocyte Chemoattractant Protein-1 (MCP1), CCL2 (gene 6347); assay: BSK_4H_MCP1: BioMAP Diversity Plus: 4H Assay for Monocyte Chemoattractant Protein-1 (MCP1) Biomarker Activity (AID 2283018; active means hit-call score of the fitted dose curve at least 0.9, where 1 is the maximum; inactive means score below 0.9); details: primary human endothelial cells (HUVEC); actives raise or lower the signal
Method in brief: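 Readout: MCP-1 ELISA on compound-treated HUVEC, sampled 24 h post-dosing. Baseline and negative control DMSO; bidirectional fit. Overt toxicity checked alongside by sulforhodamine B protein staining at time of biomarker measurement.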

Measured: AC50

E-selectin (Homo sapiens), sequence (P16581 whole entry, looked up): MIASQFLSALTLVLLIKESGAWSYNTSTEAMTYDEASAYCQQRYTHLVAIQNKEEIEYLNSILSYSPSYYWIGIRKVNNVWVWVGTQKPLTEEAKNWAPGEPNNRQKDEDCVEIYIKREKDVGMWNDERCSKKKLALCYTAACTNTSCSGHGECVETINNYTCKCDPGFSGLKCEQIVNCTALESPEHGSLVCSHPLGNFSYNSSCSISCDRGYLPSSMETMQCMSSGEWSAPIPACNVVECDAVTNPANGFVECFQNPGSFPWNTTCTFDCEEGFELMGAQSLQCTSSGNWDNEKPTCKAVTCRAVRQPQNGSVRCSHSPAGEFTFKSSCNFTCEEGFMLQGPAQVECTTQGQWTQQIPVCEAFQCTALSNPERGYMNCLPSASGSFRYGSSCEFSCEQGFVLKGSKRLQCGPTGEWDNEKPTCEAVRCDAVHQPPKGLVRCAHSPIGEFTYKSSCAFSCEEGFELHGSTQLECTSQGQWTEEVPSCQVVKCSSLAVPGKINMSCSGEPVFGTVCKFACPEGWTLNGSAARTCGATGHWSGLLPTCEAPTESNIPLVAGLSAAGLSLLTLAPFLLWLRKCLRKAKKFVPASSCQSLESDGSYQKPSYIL

OCCC(F)(F)C(F)(F)C(F)(F)C(F)(F)C(F)(F)C(F)(F)F
active: [2] 54.7 µM and 44.7 µM | [14] 49.8 µM | [15] 46.1 µM and 42.1 µM | [16] 45.7 µM | [17] 44.8 µM and 45.3 µM
inactive: [1] | [2] | [3] | [4] | [5] | [6] | [7] | [8] | [9] | [10] | [11] | [12] | [13] | [14] | [15] | [16] | [17]

COCC(C)OCC(C)O (configuration not stated)
inactive: [1] | [2] | [4] | [6] | [12] | [13] | [14] | [16] | [17]

NC(=O)N(O)[C@@H]1C=C[C@H](Oc2cccc(Oc3ccc(F)cc3)c2)C1
active: [18] 9.97 µM | [4] 10.1 µM | [5] 7.33 µM
not listed: [3] | [7] | [8] | [9] | [11] | [15] | [20]
inactive: all other assays above

CCCCC(CC)COC(=O)CCCCC(=O)OCC(CC)CCCC (configuration not stated)
active: [10] 49.1 µM
not listed: [4] | [8] | [11] | [15] | [18] | [19]
inactive: all other assays above

CC(C)(C)c1cc(C(C)(C)C)c(O)c(C(C)(C)C)c1
active: [9] 217 nM and 1.04 µM | [10] 18.6 nM and 320 nM
not listed: [3] | [6] | [7] | [19] | [20]
inactive: all other assays above

c1ccc2c(c1)ccc1ccccc12
active: [10] 44.9 µM
not listed: [3] | [4] | [7] | [8] | [15]
inactive: all other assays above
